# GLP-1R agonist: qHTS of GLP-1 Receptor Agonists | Glucagon-like peptide 1 receptor (Homo sapiens), P43220 | HEK293 GLP-1R CRE-luciferase, luminescence, 4-6 h; cells express a hypersensitive GLP-1R form | Potency, µM (titrated, usually from 45.6 µM), most hits filed as activators | actives 0.007% (n = 380,000) | AID 624172, 2012
# TSHR antag: Antagonists of the Thyroid Stimulating Hormone Receptor: HTS campaign. Thyrotropin receptor (Homo sapiens), P16473. TSHR-expressing cells, TSH-stimulated cAMP HTRF, 2 h; stronger effect = lower value. activity change, negative = inhibition, % at 11.5 µM. actives 0.2% (n = 330,000). AID 504810, 2011;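 active = activity change below a set negative limit, meaning inhibition stronger than a set level, cut at about -70% in these data; inconclusive = activity change between two set negative limits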
#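 TSHR-expressing cells were treated with compounds, then stimulated with TSH at EC80 (4nM final) for 2 hours at 37 deg C. Cellular cAMP was measured by HTRF competition between lysate cAMP and cAMP-d2 for a cryptate-labelled anti-cAMP antibody.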
# HEK293 tox: qHTS of GLP-1 Receptor Inverse Agonists: Cytotox Screen | HEK293 cAMP-luciferase reporter cells, luminescence, 24 h | Potency, µM (doses to about 38.3 µM), hits mostly inhibitors | actives 0.13% (n = 410,000);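 note: loss of luciferase light is scored as toxicity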
#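 MLSMR compounds, 24 hr on cells at 37 deg C/5% CO2; luminescence after luciferase reagent (12 min RT). Inhibition counted as the undesired cytotoxic outcome.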
# GLP-1R inv ag: qHTS of GLP-1 Receptor Inverse Agonists (Inhibition Mode); HEK293 GLP-1R CRE-luciferase, luminescence, 24 h; GLP-1R form is constitutively active; Glucagon-like peptide 1 receptor (Homo sapiens), P43220; Potency, µM (doses to about 38.3 µM), hits mostly inhibitors; actives 1.6% (n = 410,000); AID 624417, 2012; note: nearly all actives have a fitted effect of over 55% in size
#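 Inverse agonism was detected as reduced cAMP-driven luciferase luminescence after 24 h compound treatment. The cells were HEK293 clones expressing constitutively active human GLP-1R with the reporter. Reporter-only and GPR119 cell lines served as counterscreen controls.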
# PTHR1 ag: qHTS for PTHR1 Agonists: Primary Screen. HEK293 GP2 PTHR1 cells, GloSensor cAMP luminescence, 1 h. Potency, µM (titrated, usually from 115 µM), usual class: activators. actives 0.075% (n = 410,000); note: nearly all actives have a fitted effect of over 55% in size
# Target sequence (Q03431 whole entry, looked up): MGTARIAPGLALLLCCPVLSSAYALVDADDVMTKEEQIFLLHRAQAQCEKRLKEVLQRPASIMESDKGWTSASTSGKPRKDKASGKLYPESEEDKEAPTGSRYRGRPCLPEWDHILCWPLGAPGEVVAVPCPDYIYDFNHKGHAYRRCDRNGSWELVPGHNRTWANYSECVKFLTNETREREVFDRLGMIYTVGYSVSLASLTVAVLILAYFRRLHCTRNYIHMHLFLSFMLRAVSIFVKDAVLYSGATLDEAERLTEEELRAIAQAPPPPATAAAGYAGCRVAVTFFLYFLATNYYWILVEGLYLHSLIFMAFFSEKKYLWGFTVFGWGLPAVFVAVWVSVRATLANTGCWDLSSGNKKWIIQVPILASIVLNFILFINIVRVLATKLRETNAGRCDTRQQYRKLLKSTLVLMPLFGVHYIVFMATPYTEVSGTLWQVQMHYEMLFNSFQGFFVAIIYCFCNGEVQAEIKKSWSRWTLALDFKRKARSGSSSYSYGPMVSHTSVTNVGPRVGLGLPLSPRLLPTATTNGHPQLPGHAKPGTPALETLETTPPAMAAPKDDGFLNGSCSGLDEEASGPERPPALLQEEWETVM
#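 HEK-293-derived GP2 cells expressing PTHR1 and a GloSensor cAMP reporter, 3,000/well, plated overnight, given luciferin plus IBMX (each 0.5 mM as added) for 1 h at 37 °C, then compound for 1 h at 37 °C. Luminescence was read after 15 min at room temperature.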
# Hits are given with their value; i = inactive; ? = inconclusive; nt = not tested or not shown. Sampled rows, rich in hits. Any-hit rate of the full collection: about 1.8%. Unless noted, calls come from the whole dose curve; as a rule, active = well fitted curve in the direction sought with a large enough effect; inconclusive = small, poorly fitted or top-dose-only effect, or another doubt; inactive = no such curve, though single readings can be large; an effect the other way counts as inactive or inconclusive.
SMILES,GLP-1R agonist,TSHR antag,HEK293 tox,GLP-1R inv ag,PTHR1 ag
O=C(CCCOc1ccc(Cl)cc1Cl)N/N=C/c1ccccc1O,i,i,?,4.5µM,i
Cc1cccc(NNC(=O)C(=O)NNc2cccc(C)c2)c1,i,i,i,?,i
C=CCNC(=O)c1ccc(C2SCC(=O)N2Cc2ccccc2)cc1 (centres undefined),i,i,i,i,i
C#CCN(C[C@@H]1[C@@H](OC(=O)Nc2cccs2)[C@@H](OC(=O)Nc2cccs2)Cn2c(=O)ccc(=O)n21)S(=O)(=O)c1ccc(C)cc1,i,nt,?,2.8µM,i
CCOC(=O)c1c(NC(=O)/C=C/c2ccc(C)cc2)sc(C(C)=O)c1C,nt,nt,i,i,i
CCOC(=O)CSc1nnc([C@H](Cc2ccccc2)NC(=O)OC(C)(C)C)o1,i,i,i,i,i
Cc1cc(C)c(-c2csc(NC(=O)c3cc([N+](=O)[O-])ccc3N3CCOCC3)n2)c(C)c1,i,i,i,8.9µM,i
COC(=O)C(Oc1ccc2c(-c3ccc(OC)cc3)cc(=O)oc2c1)c1ccccc1 (centres undefined),i,i,i,i,i
CN1CCN(CCOC2Cc3ccccc3Sc3ccc(Cl)cc32)CC1 (centres undefined),i,i,?,8.9µM,?
COC(=O)c1nnn(-c2cccc(C)c2)c1N,i,nt,i,i,i
N/C(=N\OC(=O)c1cccc(Br)c1)c1ccccn1,i,i,i,6.3µM,i
CCOC(=O)Nc1ccc2c(c1)C(=NNC(N)=S)c1ccccc1-2,i,nt,4µM,?,i
Cc1ccc(SCC(=O)Nc2ccccc2N2CCOCC2)cc1,i,i,i,7.9µM,i
COc1ccc(S(=O)(=O)NCc2cccn2Cc2cc(C)ccc2C)cc1OC,nt,nt,i,i,i
COC(=O)C1=CN(c2ccc(F)cc2)C=C(C(=O)OC)C1c1cccc([N+](=O)[O-])c1,i,i,i,5.6µM,i
CCOc1cc(CNCc2ccccc2)ccc1OCc1ccc(Cl)cc1,i,i,?,11µM,i
CNc1ccccc1C(C)(C)c1cc(-c2ccco2)n[nH]1,i,i,i,7.94µM,i
COc1cccc(C(=O)NCc2nc(-c3ccccc3)no2)c1OC,nt,nt,i,i,i
CCOc1ccc(N(CC(=O)Nc2ccc(C)c(C)c2)S(=O)(=O)c2c(C)noc2C)cc1,i,i,i,10µM,i
O=C(c1ccc(Br)s1)N1CCN(Cc2ccc3c(c2)OCO3)CC1,i,i,i,?,i
CCc1ccc(NC(=O)CC2C(=O)N(c3ccc(Cl)cc3)C(=O)N2C2CCCC2)cc1 (centres undefined),nt,nt,i,?,i
O=C(CCCCCn1c(=O)[nH]c2ccccc2c1=O)NCc1cccc(Cl)c1,nt,nt,i,i,i
CC1=C(C(=O)Nc2ccccc2C)C(c2sccc2C)n2ncnc2N1 (centres undefined),i,nt,i,i,i
COc1ccc(CCNc2ncnc3onc(C)c23)c(OC)c1,nt,nt,i,i,i
CN(C)CCOC1=Cc2ccccc2Sc2ccc(Cl)cc21,i,nt,nt,nt,nt
CCOc1cc(CNCCSc2nnnn2C)cc(Br)c1OCc1ccccc1,i,i,i,5.6µM,i
CCOc1cccc(C(=O)Nc2ccc(S(=O)(=O)N(Cc3ccccc3)c3ccccc3)cc2)c1,nt,nt,i,3.2µM,i
